Laboratory results taken from PubChem BioAssay AID1159580 (chemical genetic matrix, 2015).
Several values for one entry are separate records, joined by “and”; a condition that tells them apart may be missing. Equal entries are not always repeated. In all, about 5,500 compounds went through this assay and about 2,000 (36%) were called active. Inconclusive results (about 18%) are left out. Rule as the data show it: active = normalized growth mostly below about 0.91 (no sharp cut-off); inconclusive = no clear call, values can overlap the other calls; inactive = mostly above about 0.92. The list shows a part of the results.

Experiment: chemical genetic growth profiling, strain panel (AID 1159580);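 also: tested at 20 µM; growth read once vehicle control cultures reached saturation at 30 °C; 1 = growth at the plate median or of vehicle wells; lower values mean less growth of the strain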
Conditions: S. cerevisiae deletion strains, growth OD

For `CN1CCC[C@@H]1CCO[C@](C)(c1ccccc1)c1ccc(Cl)cc1`, the normalized growth (locus YAL013W, strain DEP1, stronger effect = lower value) was 0.998 (inactive), the normalized growth (locus YAL021C, strain ccr4, stronger effect = lower value) was 0.88 (active) and the normalized growth (locus YAL026C, strain drs2, stronger effect = lower value) was 0.62 (active). For the same molecule, the normalized growth (locus YAL030W, strain snc1, stronger effect = lower value) was 1 (inactive), the normalized growth (locus YBL061C, strain skt5, stronger effect = lower value) was 0.998 (inactive) and the normalized growth (locus YBR009C, strain hhf1, stronger effect = lower value) was 0.957 (inactive). The normalized growth (locus YBR021W, strain FUR4, stronger effect = lower value) was 0.671 (active), the normalized growth (locus YBR023C, strain chs3, stronger effect = lower value) was 0.949 (inactive) and the normalized growth (locus YBR171W, strain sec66, stronger effect = lower value) was 0.997 (inactive). The normalized growth (locus YBR229C, strain ROT2, stronger effect = lower value) was 1.01 (inactive), the normalized growth (locus YBR231C, strain swc5, stronger effect = lower value) was 0.984 (inactive) and the normalized growth (locus YBR279W, strain paf1, stronger effect = lower value) was 0.964 (inactive). For the same molecule, the normalized growth (locus YCL011C, strain gbp2, stronger effect = lower value) was 0.959 (inactive), the normalized growth (locus YCL016C, strain dcc1, stronger effect = lower value) was 0.968 (inactive) and the normalized growth (locus YCL029C, strain bik1, stronger effect = lower value) was 0.991 (inactive). For the same molecule, the normalized growth (locus YCL069W, strain vba3, stronger effect = lower value) was 0.969 (inactive), the normalized growth (locus YCR088W, strain abp1, stronger effect = lower value) was 0.999 (inactive) and the normalized growth (locus YDL005C, strain med2, stronger effect = lower value) was 1 (inactive). For the same molecule, the normalized growth (locus YDL035C, strain GPR1, stronger effect = lower value) was 0.913 (inactive), the normalized growth (locus YDL040C, strain nat1, stronger effect = lower value) was 1 (inactive) and the normalized growth (locus YDL074C, strain BRE1, stronger effect = lower value) was 0.817 (inactive). The normalized growth (locus YDL101C, strain DUN1, stronger effect = lower value) was 1.01 (inactive), the normalized growth (locus YDL134C, strain PPH21, stronger effect = lower value) was 1.01 (inactive) and the normalized growth (locus YDL185W, strain tfp1, stronger effect = lower value) was 0.99 (inactive). The normalized growth (locus YDL192W, strain arf1, stronger effect = lower value) was 1.01 (inactive), the normalized growth (locus YDR001C, strain nth1, stronger effect = lower value) was 1.02 (inactive) and the normalized growth (locus YDR069C, strain doa4, stronger effect = lower value) was 0.955 (inactive). For the same molecule, the normalized growth (locus YDR101C, strain arx1, stronger effect = lower value) was 0.988 (inactive), the normalized growth (locus YDR137W, strain rgp1, stronger effect = lower value) was 1.24 [resistant] (active) and the normalized growth (locus YDR150W, strain NUM1, stronger effect = lower value) was 1.02 (inactive). For the same molecule, the normalized growth (locus YDR159W, strain sac3, stronger effect = lower value) was 1.01 (inactive), the normalized growth (locus YDR162C, strain NBP2, stronger effect = lower value) was 0.993 (inactive) and the normalized growth (locus YDR195W, strain ref2) was 1.08 (inactive). For the same molecule, the normalized growth (locus YDR297W, strain sur2, stronger effect = lower value) was 0.998 (inactive), the normalized growth (locus YDR318W, strain mcm21, stronger effect = lower value) was 0.984 (inactive) and the normalized growth (locus YDR334W, strain swr1, stronger effect = lower value) was 1.01 (inactive). For the same molecule, the normalized growth (locus YDR335W, strain msn5, stronger effect = lower value) was 0.987 (inactive), the normalized growth (locus YDR388W, stronger effect = lower value) was 0.911 (active) and the normalized growth (locus YDR392W, strain spt3, stronger effect = lower value) was 0.866 (inactive). For the same molecule, the normalized growth (locus YDR502C, strain sam2, stronger effect = lower value) was 0.97 (inactive), the normalized growth (locus YEL003W, strain gim4, stronger effect = lower value) was 0.952 (inactive) and the normalized growth (locus YEL037C, strain rad23, stronger effect = lower value) was 0.993 (inactive). For the same molecule, the normalized growth (locus YEL061C, strain CIN8 (second series), stronger effect = lower value) was 1 (inactive), the normalized growth (locus YEL061C, strain CIN8, stronger effect = lower value) was 1 (inactive) and the normalized growth (locus YER015W, strain faa2, stronger effect = lower value) was 0.798 (active). For the same molecule, the normalized growth (locus YER016W, strain bim1, stronger effect = lower value) was 0.992 (inactive), the normalized growth (locus YER110C, stronger effect = lower value) was 0.999 (inactive) and the normalized growth (locus YER111C, strain swi4, stronger effect = lower value) was 1.02 (inactive). For the same molecule, the normalized growth (locus YER155C, strain BEM2 (second series), stronger effect = lower value) was 0.818 (active), the normalized growth (locus YER155C, strain BEM2, stronger effect = lower value) was 1.03 (inactive) and the normalized growth (locus YER167W, strain BCK2, stronger effect = lower value) was 1 (inactive). The normalized growth (locus YFR010W, strain ubp6, stronger effect = lower value) was 0.898 (active), the normalized growth (locus YGL078C, strain dbp3, stronger effect = lower value) was 0.99 (inactive) and the normalized growth (locus YGL086W, strain mad1, stronger effect = lower value) was 0.973 (inactive). The normalized growth (locus YGL167C, strain pmr1, stronger effect = lower value) was 1.02 (inactive), the normalized growth (locus YGL173C, strain kem1, stronger effect = lower value) was 0.955 (inactive) and the normalized growth (locus YGL227W, strain vid30, stronger effect = lower value) was 0.996 (inactive). The normalized growth (locus YGL240W, strain doc1, stronger effect = lower value) was 0.919 (inactive), the normalized growth (locus YGL248W, strain PDE1, stronger effect = lower value) was 1.01 (inactive) and the normalized growth (locus YGL253W, strain hxk2, stronger effect = lower value) was 0.916 (inactive). For the same molecule, the normalized growth (locus YGR078C, strain PAC10, stronger effect = lower value) was 0.95 (inactive), the normalized growth (locus YGR135W, strain pre9, stronger effect = lower value) was 0.879 (active) and the normalized growth (locus YGR229C, strain SMI1, stronger effect = lower value) was 0.491 (active). The normalized growth (locus YGR252W, strain gcn5, stronger effect = lower value) was 0.688 (active), the normalized growth (locus YHR013C, strain ard1, stronger effect = lower value) was 0.856 (inactive) and the normalized growth (locus YHR027C, strain rpn1, stronger effect = lower value) was 0.904 (active). For the same molecule, the normalized growth (locus YHR030C, strain SLT2, stronger effect = lower value) was 0.843 (active) and 0.985 (inactive), the normalized growth (locus YHR079C, strain IRE1 (second series), stronger effect = lower value) was 0.994 (inactive) and the normalized growth (locus YHR079C, strain IRE1, stronger effect = lower value) was 0.992 (inactive). For the same molecule, the normalized growth (locus YHR094C, strain hxt1, stronger effect = lower value) was 0.994 (inactive), the normalized growth (locus YHR129C, strain ARP1, stronger effect = lower value) was 1.01 (inactive) and the normalized growth (locus YHR142W, strain chs7, stronger effect = lower value) was 0.884 (inactive). For the same molecule, the normalized growth (locus YHR200W, strain rpn10, stronger effect = lower value) was 1 (inactive), the normalized growth (locus YIL066C, strain RNR3, stronger effect = lower value) was 0.978 (inactive) and the normalized growth (locus YIL073C, strain SPO22, stronger effect = lower value) was 0.904 (inactive). The normalized growth (locus YIL125W, strain kgd1, stronger effect = lower value) was 0.999 (inactive), the normalized growth (locus YIR030C, strain dcg1, stronger effect = lower value) was 0.993 (inactive) and the normalized growth (locus YJL092W, strain hpr5, stronger effect = lower value) was 0.982 (inactive). For the same molecule, the normalized growth (locus YJL095W, strain BCK1 (second series), stronger effect = lower value) was 0.923 (inactive), the normalized growth (locus YJL095W, strain BCK1, stronger effect = lower value) was 0.745 (active) and 0.991 (inactive) and the normalized growth (locus YJL115W, strain asf1, stronger effect = lower value) was 0.999 (inactive). The normalized growth (locus YJL129C, strain trk1, stronger effect = lower value) was 0.921 (inactive), the normalized growth (locus YJL134W, strain LCB3, stronger effect = lower value) was 1.01 (inactive) and the normalized growth (locus YJL154C, strain vps35, stronger effect = lower value) was 0.996 (inactive). For the same molecule, the normalized growth (locus YJL164C, strain tpk1, stronger effect = lower value) was 0.937 (inactive), the normalized growth (locus YJL166W, strain qcr8, stronger effect = lower value) was 0.94 (inactive) and the normalized growth (locus YJL168C, strain set2, stronger effect = lower value) was 1 (inactive). The normalized growth (locus YJL187C, strain SWE1 (second series), stronger effect = lower value) was 0.987 (inactive), the normalized growth (locus YJL187C, strain SWE1, stronger effect = lower value) was 0.992 (inactive) and the normalized growth (locus YJR043C, strain POL32, stronger effect = lower value) was 1.03 (inactive). For the same molecule, the normalized growth (locus YJR066W, strain TOR1, stronger effect = lower value) was 0.97 (inactive).
